# “And” between values parts separate entries of the source, which are not always exact repeats. Equal values may be shown once. About 83,000 compounds went through this panel and 20% of them were active in at least one assay; those are over-represented in the sample as a whole.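 Single-concentration screen, 48 h exposure, 96-well plates. Endpoint: percent growth. Below 10 = active.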 The source made the active and inactive calls.
# Tests used:
# Experiment in all cases: NCI-60 one-dose screen, 48 h (100 = growth as untreated, 0 = no growth, -100 = all killed)
# Settings in all cases: 10 µM
# DU-145 prostate = tested on: DU-145 prostate
# K-562 leukemia = tested on: K-562 leukemia
# MALME-3M melanoma = tested on: MALME-3M melanoma
# MDA-MB-231 breast = tested on: MDA-MB-231 breast
# RXF 393 renal = tested on: RXF 393 renal
# SF-268 CNS = tested on: SF-268 CNS
# SF-295 CNS = tested on: SF-295 CNS
# SF-539 CNS = tested on: SF-539 CNS
# UACC-257 melanoma = tested on: UACC-257 melanoma
# M14 melanoma = tested on: M14 melanoma
SMILES,growth (DU-145 prostate),growth (K-562 leukemia),growth (MALME-3M melanoma),growth (MDA-MB-231 breast),growth (RXF 393 renal),growth (SF-268 CNS),growth (SF-295 CNS),growth (SF-539 CNS),growth (UACC-257 melanoma),growth (M14 melanoma)
O=[N+]([O-])/C=C/c1ccc(Cl)cc1[N+](=O)[O-],75.2% (inactive),9.32% (active),96.3% (inactive),58.2% (inactive),-94.7% (active),59.1% (inactive),91.6% (inactive),-35.3% (active),89.3% (inactive),55.3% (inactive)
COc1cc([N+](=O)[O-])c2ncccc2c1[N+](=O)[O-],98.4% (inactive),29.4% (inactive),114% (inactive),78.2% (inactive),59.4% (inactive),52.6% (inactive),94.3% (inactive),13% (inactive),50.4% (inactive),65.8% (inactive)
O=C1C(=O)c2ccccc2-c2ccccc21,-100% (active),-37.4% (active),-93.6% (active),-39% (active),-93.2% (active),-88.7% (active),-97.4% (active),-92.7% (active),-95.6% (active),-83.8% (active)
O=C(O)c1cc(Cc2ccc(O)c(C(=O)O)c2)ccc1O (tested in a mixture with another compound),83% (inactive),68.5% (inactive),89.6% (inactive),66.8% (inactive),39.6% (inactive),76.9% (inactive),13.3% (inactive),79.2% (inactive),60.5% (inactive),80.5% (inactive)
C#CC1(O)CCC(C(C)(C)C)CC1 (stereo not given),114% (inactive),121% (inactive),115% (inactive),119% (inactive),115% (inactive),103% (inactive),97.7% (inactive),102% (inactive),97% (inactive),108% (inactive)
CC(=O)Nc1c2sscc-2n(C)c1=O,-100% (active),-72.9% (active),-89.7% (active),-92.4% (active),-92.5% (active),-80.4% (active),-96.5% (active),-94.9% (active),-44.5% (active),-96.7% (active)
CC12OOC(c3ccccc31)c1c2ccc2ccccc12 (stereo not given),-95.3% (active),-82.8% (active),-88.4% (active),49.7% (inactive),67.3% (inactive),43.1% (inactive),82.5% (inactive),83% (inactive),-17% (active),-7.71% (active)
CN(CCCl)c1ccc(/C=C/C2=[N+](C)c3ccccc3C2(C)C)cc1,28.9% (inactive),26.9% (inactive),23.5% (inactive),21.1% (inactive),82.3% (inactive),31.8% (inactive),45.5% (inactive),14.4% (inactive),30.8% (inactive),37.4% (inactive)
NNc1ccccc1,98.4% (inactive),19.5% (inactive),118% (inactive),89.8% (inactive),123% (inactive),82.6% (inactive),80.5% (inactive),99.3% (inactive),107% (inactive),46.6% (inactive)
Oc1ccccc1-c1ccccc1,103% (inactive) and 113% (inactive),93.2% (inactive) and 97.2% (inactive),99.1% (inactive) and 106% (inactive),95% (inactive),99% (inactive) and 106% (inactive),98% (inactive) and 104% (inactive),105% (inactive) and 112% (inactive),103% (inactive),97.6% (inactive) and 97.1% (inactive),113% (inactive)
C/C(=C\c1ccc(Cl)c(Cl)c1)[N+](=O)[O-],8.46% (active) and 104% (inactive),0.843% (active) and 78.6% (inactive),-55.4% (active) and 105% (inactive),-26.3% (active) and 101% (inactive),-91.7% (active) and 100% (inactive),-19.1% (active) and 102% (inactive),94.5% (inactive),96.3% (inactive) and 100% (inactive),-88.8% (active),-86.8% (active) and 95% (inactive)
N#CCc1ccccc1,113% (inactive),98.3% (inactive),111% (inactive),98.4% (inactive),111% (inactive),93.4% (inactive),104% (inactive),96.5% (inactive),103% (inactive),98.5% (inactive)
COC12C(COC(N)=O)C3=C(C(=O)C(C)=C(N)C3=O)N1CC1C2N1C (stereo not given),-3.38% (active),50.1% (inactive),31.4% (inactive),93.9% (inactive),46% (inactive),45.8% (inactive),17.3% (inactive),19.8% (inactive),16.6% (inactive),28.4% (inactive)
C/C1=C\[C@H](C)C[C@H](C)OC(=O)C[C@H](c2ccc(O)cc2)NC(=O)[C@@H](Cc2c(Br)[nH]c3ccccc23)N(C)C(=O)[C@H](C)NC(=O)[C@@H](C)C1,-15.6% (active),0.288% (active),-65% (active),-33.2% (active),-49.2% (active),-30.3% (active),-61.2% (active),-36.8% (active),0.643% (active),-71.2% (active)
C=NCC#N,109% (inactive),91.2% (inactive) and 107% (inactive),95.6% (inactive) and 111% (inactive),100% (inactive) and 112% (inactive),111% (inactive) and 101% (inactive),103% (inactive) and 102% (inactive),98.3% (inactive) and 124% (inactive),88.4% (inactive) and 99.3% (inactive),114% (inactive) and 103% (inactive),94.2% (inactive)
C[C@]12CC[C@H]3[C@@H](CCC4=CC(=O)CC[C@@H]43)[C@@H]1CC[C@@H]2OC(=O)N(CCCl)N=O,1.81% (active),29.5% (inactive),91.7% (inactive),76.3% (inactive),69.9% (inactive),23.7% (inactive),12.3% (inactive),-0.439% (active),84.4% (inactive),49% (inactive)
CC[C@@]1(O)C[C@H](OC2CC(N(C)C)C(O)C(C)O2)c2c(cc3c(c2O)C(=O)c2c(O)ccc(O)c2C3=O)[C@H]1C(=O)OC (stereo not given in full),-77.8% (active),-73.7% (active),-87.4% (active),-70.9% (active),-66.3% (active),-61% (active),-81.5% (active),-88.5% (active),-67.7% (active),-93.1% (active)
COc1cc([C@@H]2c3cc4c(c(O)c3C[C@H]3COC(=O)[C@@H]32)OCO4)cc(OC)c1OC,-28.2% (active),7.73% (active),40.4% (inactive),21% (inactive),14.3% (inactive),21.5% (inactive),-22.2% (active),-18% (active),57.5% (inactive),-66.3% (active)
O=S(=O)(F)c1ccc(Cl)cc1,130% (inactive),112% (inactive),123% (inactive),115% (inactive),112% (inactive),97.6% (inactive),114% (inactive),99.7% (inactive),99.1% (inactive),104% (inactive)
CC1CCC2(OC1)OC1C(O)C3C4CCC5CC(OC6OC(CO)C(OC7OC(CO)C(O)C(OC8OCC(O)C(O)C8O)C7OC7OC(CO)C(O)C(OC8OC(CO)C(O)C(O)C8O)C7O)C(O)C6O)C(O)CC5(C)C4CCC3(C)C1C2C (stereo not given),-100% (active),-100% (active),14.8% (inactive),-70.2% (active),-71.6% (active),-39.7% (active),-77.9% (active),-53.3% (active),-85.7% (active),62.9% (inactive)
COc1ccc(/C=C\[N+](=O)[O-])cc1OC,60.5% (inactive) and 59.3% (inactive),69.7% (inactive) and 27.5% (inactive),155% (inactive) and 105% (inactive),91.4% (inactive) and 68.9% (inactive),4.99% (active) and -51.1% (active),73.8% (inactive) and 70.3% (inactive),60.6% (inactive) and 85.3% (inactive),88.1% (inactive) and 59.3% (inactive),33.8% (inactive) and 73% (inactive),75.6% (inactive) and 42.5% (inactive)
O=C1CCC(=O)N1SC(Cl)(Cl)Cl,120% (inactive),95.3% (inactive),118% (inactive),113% (inactive),108% (inactive),109% (inactive),117% (inactive),109% (inactive),110% (inactive),108% (inactive)
COc1ccccc1/C=C/[N+](=O)[O-],48.2% (inactive),33.8% (inactive),97.5% (inactive),73% (inactive),1.37% (active),76.1% (inactive),93.9% (inactive),64% (inactive),71.8% (inactive),59.8% (inactive)

# Reference: PubChem BioAssay (NCI)
